Experiment in all cases: protein-binding microarray (PBM); PBM: ~300 nM protein, 6 mM HEPES pH 7.8, 80 mM KCl, 0.5 mM EDTA, 0.5 mM EGTA, 6% glycerol, 35 ng/ul poly-dIdC, 1% milk, 1 h, room temperature; Ap Aiptasia and Nv Nematostella (sea anemones) / Co Capsaspora / Aq Amphimedon (sponge) / Dm Drosophila / Hu human; RHD is the Rel homology domain; high values mean tight binding
Common to all, as to settings: dsDNA, one strand shown

One assay deals with T1, GST-Ap-NF-kB RHD (Exaiptasia pallida (Aiptasia), UniProt A0A913YAJ5 2-422).
T1 sequence: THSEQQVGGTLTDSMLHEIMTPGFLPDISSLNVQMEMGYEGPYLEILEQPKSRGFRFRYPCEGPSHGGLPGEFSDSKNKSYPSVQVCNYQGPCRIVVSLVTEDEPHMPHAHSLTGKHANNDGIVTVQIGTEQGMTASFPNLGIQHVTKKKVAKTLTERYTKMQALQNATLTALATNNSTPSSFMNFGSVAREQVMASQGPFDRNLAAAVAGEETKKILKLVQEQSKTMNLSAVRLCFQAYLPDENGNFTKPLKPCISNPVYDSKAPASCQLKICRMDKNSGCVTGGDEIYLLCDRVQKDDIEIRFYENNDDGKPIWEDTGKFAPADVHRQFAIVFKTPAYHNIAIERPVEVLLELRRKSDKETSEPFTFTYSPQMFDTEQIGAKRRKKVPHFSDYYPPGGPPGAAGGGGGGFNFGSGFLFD

Assay [1] concerns the target T2, GST-Nv-NF-kB (Cys allele) (Nematostella vectensis, UniProt E5G601 2-411).
T2 sequence: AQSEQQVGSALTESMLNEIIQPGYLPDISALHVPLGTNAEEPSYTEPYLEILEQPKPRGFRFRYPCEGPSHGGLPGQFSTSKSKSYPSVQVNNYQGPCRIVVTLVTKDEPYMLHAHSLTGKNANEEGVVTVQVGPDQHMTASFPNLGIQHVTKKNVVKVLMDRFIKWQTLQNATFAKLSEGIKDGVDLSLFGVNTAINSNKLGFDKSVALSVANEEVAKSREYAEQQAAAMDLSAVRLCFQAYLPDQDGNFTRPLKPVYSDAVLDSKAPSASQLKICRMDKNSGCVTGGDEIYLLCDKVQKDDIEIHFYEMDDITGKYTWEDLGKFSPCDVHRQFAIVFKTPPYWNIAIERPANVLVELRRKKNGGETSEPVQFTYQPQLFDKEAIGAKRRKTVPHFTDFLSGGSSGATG

The next assay deals with T3, GST-Co-NF-kB (Capsaspora owczarzaki, UniProt F1ARL5 200-546).
T3 sequence: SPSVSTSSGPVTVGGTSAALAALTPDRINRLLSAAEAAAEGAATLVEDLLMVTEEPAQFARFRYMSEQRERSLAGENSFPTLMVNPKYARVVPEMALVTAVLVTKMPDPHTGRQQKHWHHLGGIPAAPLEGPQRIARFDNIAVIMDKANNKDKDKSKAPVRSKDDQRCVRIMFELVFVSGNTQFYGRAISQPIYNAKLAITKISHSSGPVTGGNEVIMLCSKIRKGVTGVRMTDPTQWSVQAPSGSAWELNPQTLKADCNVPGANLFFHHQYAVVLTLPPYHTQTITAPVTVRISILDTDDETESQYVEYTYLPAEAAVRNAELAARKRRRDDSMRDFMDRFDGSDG

Another assay has as its target T4, GST-Dm-Relish (Drosophila melanogaster, UniProt Q94527 99-473).
T4 sequence: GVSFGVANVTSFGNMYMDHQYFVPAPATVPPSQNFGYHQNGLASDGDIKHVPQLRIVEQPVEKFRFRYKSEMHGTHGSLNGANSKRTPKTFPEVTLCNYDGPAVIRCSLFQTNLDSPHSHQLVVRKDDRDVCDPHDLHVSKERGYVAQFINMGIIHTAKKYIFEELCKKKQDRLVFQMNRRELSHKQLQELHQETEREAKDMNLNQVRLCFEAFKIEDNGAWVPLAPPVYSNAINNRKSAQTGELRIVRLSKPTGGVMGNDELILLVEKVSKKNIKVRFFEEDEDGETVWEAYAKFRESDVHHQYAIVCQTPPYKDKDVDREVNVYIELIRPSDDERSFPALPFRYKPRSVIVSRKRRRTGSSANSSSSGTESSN

Another assay has as its target T5, GST-Aq-NF-kB (Amphimedon queenslandica, UniProt A9Y5G7 2-389).
T5 sequence: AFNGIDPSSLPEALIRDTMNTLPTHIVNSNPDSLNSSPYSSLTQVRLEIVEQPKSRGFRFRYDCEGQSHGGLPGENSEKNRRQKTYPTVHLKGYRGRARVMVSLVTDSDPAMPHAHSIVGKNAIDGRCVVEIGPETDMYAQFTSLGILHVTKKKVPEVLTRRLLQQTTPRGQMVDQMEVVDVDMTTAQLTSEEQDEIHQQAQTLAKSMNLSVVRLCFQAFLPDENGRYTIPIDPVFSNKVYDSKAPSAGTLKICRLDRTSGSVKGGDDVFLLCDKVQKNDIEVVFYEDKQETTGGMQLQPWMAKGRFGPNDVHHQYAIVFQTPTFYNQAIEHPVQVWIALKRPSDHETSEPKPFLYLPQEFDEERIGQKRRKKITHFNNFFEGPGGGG

In the case of “CCGATTAACATCACAGGGAATTCTGATGTTAATCGGGTCTTGATTCGCTTGACGCTGCTG”, the binding signal with GST-Ap-NF-kB RHD amounted to 4.57 z-score; in assay [1] it was 5.56 z-score; in the assay with GST-Co-NF-kB, 3.45 z-score; in the assay with GST-Dm-Relish, 3.71 z-score; with GST-Aq-NF-kB, 4.62 z-score.

In the case of “CCGATTAACATCAATTTCCCGCCTGATGTTAATCGGGTCTTGATTCGCTTGACGCTGCTG”, the binding signal with GST-Ap-NF-kB RHD was 2.79 z-score; in assay [1] it was 3.63 z-score; in the assay with GST-Co-NF-kB it was 3.64 z-score; with GST-Dm-Relish it was 1.31 z-score; with GST-Aq-NF-kB, 2.64 z-score.

Regarding “CCGATTAACATCAGGGGGAAGCATGATGTTAATCGGGTCTTGATTCGCTTGACGCTGCTG”, the binding signal with GST-Ap-NF-kB RHD turned out to be 4.43 z-score; in assay [1] it was 5.1 z-score; with GST-Co-NF-kB it was 7.73 z-score; with GST-Dm-Relish it was 3.21 z-score; with GST-Aq-NF-kB it was 4.01 z-score.

With “CCGATTAACATCAAGAATTCCCATGATGTTAATCGGGTCTTGATTCGCTTGACGCTGCTG”, the binding signal stood at 4.1 z-score with GST-Ap-NF-kB RHD; 5.41 z-score in assay [1]; 3.48 z-score with GST-Co-NF-kB; 4.5 z-score in the assay with GST-Dm-Relish; 4.33 z-score with GST-Aq-NF-kB.

For “CCGATTAACATCAGGGGATCCCATGATGTTAATCGGGTCTTGATTCGCTTGACGCTGCTG”, the binding signal with GST-Ap-NF-kB RHD is 7.15 z-score; in assay [1] it was 5.1 z-score; in the assay with GST-Co-NF-kB, 2.81 z-score; in the assay with GST-Dm-Relish, 10 z-score; with GST-Aq-NF-kB it was 4.95 z-score.

Regarding “CCGATTAACATCAGGGGAGAACCTGATGTTAATCGGGTCTTGATTCGCTTGACGCTGCTG”, the binding signal in the assay with GST-Ap-NF-kB RHD was determined as 6.35 z-score; in assay [1], 4.58 z-score; with GST-Co-NF-kB, 5.4 z-score; in the assay with GST-Dm-Relish, 5.43 z-score; with GST-Aq-NF-kB, 5.51 z-score.

For “CCGATTAACATCAGGGGATCCACTGATGTTAATCGGGTCTTGATTCGCTTGACGCTGCTG”, the binding signal with GST-Ap-NF-kB RHD stood at 7.41 z-score; in assay [1], 5.27 z-score; in the assay with GST-Co-NF-kB, 2.76 z-score; in the assay with GST-Dm-Relish it was 9.75 z-score; with GST-Aq-NF-kB, 6.81 z-score.

Regarding “CCGATTAACATCAGCCCCCCCCATGATGTTAATCGGGTCTTGATTCGCTTGACGCTGCTG”, the binding signal with GST-Ap-NF-kB RHD came out at 4.34 z-score; in assay [1], 2.9 z-score; in the assay with GST-Co-NF-kB, 5.27 z-score; with GST-Dm-Relish, 4.42 z-score; in the assay with GST-Aq-NF-kB it was 4.51 z-score.

Consider “CCGATTAACATCAAAGTACCCCCTGATGTTAATCGGGTCTTGATTCGCTTGACGCTGCTG”, for which the binding signal with GST-Ap-NF-kB RHD came out at 6.74 z-score; in assay [1], 4.38 z-score; with GST-Co-NF-kB, 6.64 z-score; in the assay with GST-Dm-Relish it was 4.39 z-score; with GST-Aq-NF-kB, 4.52 z-score.

As for “CCGATTAACATCAAGCACCCCCTTGATGTTAATCGGGTCTTGATTCGCTTGACGCTGCTG”, the binding signal with GST-Ap-NF-kB RHD turned out to be 4.4 z-score; in assay [1], 3.21 z-score; with GST-Co-NF-kB it was 1.76 z-score; in the assay with GST-Dm-Relish it was 2.85 z-score; in the assay with GST-Aq-NF-kB, 4.66 z-score.

With “CCGATTAACATCAATTTCCCATATGATGTTAATCGGGTCTTGATTCGCTTGACGCTGCTG”, the binding signal with GST-Ap-NF-kB RHD came to 1.56 z-score; in assay [1], 3.3 z-score; in the assay with GST-Co-NF-kB, 2.34 z-score; in the assay with GST-Dm-Relish it was 2.14 z-score; with GST-Aq-NF-kB, 2.17 z-score.

With “CCGATTAACATCACGGGAAACTCTGATGTTAATCGGGTCTTGATTCGCTTGACGCTGCTG”, the binding signal was 3.67 z-score with GST-Ap-NF-kB RHD; 4.12 z-score in assay [1]; 4.3 z-score with GST-Co-NF-kB; 1.55 z-score in the assay with GST-Dm-Relish; 4.35 z-score with GST-Aq-NF-kB.

On to “CCGATTAACATCAAGGCATTCCCTGATGTTAATCGGGTCTTGATTCGCTTGACGCTGCTG”, for which the binding signal is 1.97 z-score with GST-Ap-NF-kB RHD; 2.56 z-score in assay [1]; 1.94 z-score with GST-Co-NF-kB; 2.53 z-score with GST-Dm-Relish; 3.27 z-score with GST-Aq-NF-kB.

Consider “CCGATTAACATCAAAACAGCCCCTGATGTTAATCGGGTCTTGATTCGCTTGACGCTGCTG”, for which the binding signal in the assay with GST-Ap-NF-kB RHD was 3.58 z-score; in assay [1], 4.9 z-score; with GST-Co-NF-kB it was 1.71 z-score; in the assay with GST-Dm-Relish, 3.31 z-score; with GST-Aq-NF-kB, 5.54 z-score.

The record behind these values is PMC5700166.
